Most compounds without a hit are left out; they make up all but 3.5% or so of the library.
TEAD-YAP inh = TEAD-YAP interaction inhibition. HEK-TIYL cells, TEAD-Gal4/YAP UAS-luciferase luminescence. inhibition, % at 9.12 µM. 640,000 compounds, 1.4% hits. AID 1259422; in the data active means inhibition above about 32%
GPR151 ag = activates the human receptor GPR151 | AID 1508602 | PathHunter beta-arrestin GPR151 cells, luminescence | activation, % at 11.2 µM | 650,000 compounds, 1% hits; in the data active means activation above about 4.9%
MITF inh = human MITF inhibition, primary screen | AlphaScreen MITF homodimerization, bead proximity signal | 650,000 compounds, 0.91% hits | O75030 | inhibition, % at 2.6 µM | AID 1259374; in the data active means inhibition above about 50%
Target sequence (O75030 whole entry, looked up): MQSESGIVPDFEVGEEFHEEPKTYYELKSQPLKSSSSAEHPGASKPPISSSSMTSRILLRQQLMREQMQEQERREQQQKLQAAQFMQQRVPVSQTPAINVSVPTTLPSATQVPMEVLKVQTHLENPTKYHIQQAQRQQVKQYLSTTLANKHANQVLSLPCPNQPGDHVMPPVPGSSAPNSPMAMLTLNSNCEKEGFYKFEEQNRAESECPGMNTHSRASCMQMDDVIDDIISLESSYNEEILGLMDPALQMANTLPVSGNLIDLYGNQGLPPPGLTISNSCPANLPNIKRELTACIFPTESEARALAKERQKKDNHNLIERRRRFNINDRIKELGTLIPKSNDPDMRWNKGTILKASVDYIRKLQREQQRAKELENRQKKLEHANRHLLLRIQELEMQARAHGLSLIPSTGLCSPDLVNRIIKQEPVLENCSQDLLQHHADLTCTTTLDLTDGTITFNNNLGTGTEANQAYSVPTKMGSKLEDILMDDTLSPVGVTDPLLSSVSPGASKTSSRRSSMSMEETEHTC
FBW7 activator = human FBW7 E3 ligase activation, primary screen; AlphaScreen FBW7–phospho-cyclin E peptide binding, activator screen; normalized activity (activation), % at 26.1 µM; 650,000 compounds, 0.13% hits; in the data active means normalized activity above about 1.9%;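 further: purified mutant Fbw7 with reduced substrate affinity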
A number is an active result; . = inactive.

SMILES	TEAD-YAP inh	GPR151 ag	MITF inh	FBW7 activator
O=C(Nc1ccc2c(c1)OCO2)C(c1ccccc1)N1CCOCC1 (centres undefined)	.	.	.	.
Cc1cnc(Nc2ccc(C(F)(F)F)cc2)nc1Nc1ccc(N2CCOCC2)cc1	49	.	.	.
CCCN(CCC)S(=O)(=O)c1ccc(NS(C)(=O)=O)cc1	.	.	.	.
Cc1ccccc1NC(=O)Cn1nnc(C(=O)NCc2cccs2)c1N	46	.	.	.
Cc1nn(CCC#N)c2nc(-c3ccc4c(c3)OCO4)cc(C(F)(F)F)c12	.	.	.	.
COc1ccc(C(=O)NC(=S)N2CCN(c3ccc([N+](=O)[O-])cc3)CC2)cc1	.	.	.	.
O=C(NCCc1nnc2n1CCN(Cc1ccc3ccccc3c1)CC2)c1ccco1	.	.	.	.
COCCn1c(C)cc(C(=O)COC(=O)c2cccc(Oc3ccccc3)c2)c1C	.	.	.	.
Cc1ccc(Nc2nc(N)c3ccccc3n2)cc1C	54.9	.	.	.
COc1ccccc1-c1nnc2sc(-c3cc4ccccc4o3)nn12	53.2	.	.	.
Cc1cc(/C=c2/sc3nc4ccccc4n3c2=O)c(C)n1-c1ccc(Cl)c(Cl)c1	.	.	.	.
O=C1Nc2c(C(F)(F)F)cccc2C12SCCS2	33.8	.	.	.
Cc1c2cnc3nn(-c4ccccc4)c(=O)c-3cc2c(C)n1-c1ccccc1	84.7	.	.	.
O=C(N/N=C/c1ccc2c3c(cccc13)CC2)C1COc2ccccc2O1 (centres undefined)	49	.	.	.
CCOc1ccc(NC(=O)c2c(NC(=O)CC)sc3c2CCC(C(C)(C)C)C3)cc1 (centres undefined)	.	.	.	.
Cc1cccc(NC(=O)C2(S(=O)(=O)c3ccc(Cl)cc3)CC2)c1	.	.	.	4.7
O=S(=O)(NCC1CCCO1)c1ccc(Cl)c(C(F)(F)F)c1 (centres undefined)	.	.	.	.
O=C(Cn1ccc(=NCc2ccccc2)cc1)c1cccc([N+](=O)[O-])c1	32.9	.	.	.
Nc1ccc2oc(-c3ccc(F)cc3)nc2c1	.	.	.	.
CC1CN(CC(=O)N2CCC[C@H]2C(N)=O)Cc2cc(Cl)ccc2O1 (some centres undefined)	.	.	.	.
COc1ccc(O)c(/C=N/NC(=O)CNc2cccc3ccccc23)c1	.	.	.	.
COc1ccc(OC)c(/C=C2\SC(N)=NC2=O)c1	.	.	58.4	.
Cn1c(O)c(/C=C2\C=NN=C2c2ccc(F)cc2)c(=O)[nH]c1=O	.	.	.	.
CCOC(=O)c1cccc2c1NC(c1ccc(C(=O)O)cc1)C1CC=CC21 (centres undefined)	.	.	82.9	.
Cc1noc(C)c1-c1nc(Nc2ccccc2)c2ncn(C3CCCCC3)c2n1	75	.	.	.
SMILES	TEAD-YAP inh	GPR151 ag	MITF inh	FBW7 activator
COC(=O)c1c(OC2CCCC2)cc(=O)n2c1CCN(Cc1ccoc1)CC2	.	.	.	.
CC1CC(C)CN(c2nc(N)ncc2[N+](=O)[O-])C1 (centres undefined)	49.4	.	.	.
CC(Sc1nnc(NCc2ccccc2)s1)C(=O)NC(N)=O (centres undefined)	.	.	.	.
c1cnc2ccc(Nc3nc(Nc4ccc(N5CCOCC5)cc4)c4ncn(-c5ccsc5)c4n3)cc2c1	37.8	.	.	.
O=C(O)CCN1C(=O)/C(=C/C=C/c2ccco2)SC1=S	.	.	.	.
COc1ccc(CNc2ccc3ncc(-c4ccc(O)c(OC)c4)n3n2)cc1	.	.	.	.
Cc1ccc(NC(=O)/C(C#N)=C/c2ccco2)c([N+](=O)[O-])c1	.	.	.	.
Cc1ccc2nc(-c3ccc(NC(=O)CSc4ncn[nH]4)cc3)sc2c1	72.7	.	.	.
CCN1/C(=C/c2ccc3ccc(C)cc3[n+]2C)Sc2ccccc21	89.5	.	.	.
CCN1C(=O)/C(=C\c2cc(C)n(-c3ccccc3C)c2C)C(C(=O)OC)=C1C	.	.	.	.
CCOc1ccc(NC(=O)Nc2ccc(C(=O)N3CCOCC3)cc2)cc1	.	.	.	.
COc1cc(C(=O)NNC(=O)c2cccc(Cl)c2)cc(OC)c1OC	.	.	.	.
CC(=O)Nc1ccc(Oc2nnc(C)c3ccccc23)cc1	65.3	.	.	.
COc1cccc(/C=C(/C#N)c2nc(C3CC3)cs2)c1	.	.	.	3.5
Cc1cc(NS(=O)(=O)c2ccc3c(c2)CCN3C(=O)C2CC2)ccc1Br	.	.	.	.
COC(CNC(=O)C(=O)NCC1OCCN1S(=O)(=O)c1cccs1)OC (centres undefined)	.	.	.	.
Cc1sc2ncn(CC(=O)NCC(=O)NCc3ccccn3)c(=O)c2c1C	.	.	.	.
CCOC(=O)N1CCN(C(=O)c2cc(-c3ccncc3)nc3ccccc23)CC1	52.0	.	.	.
CC(=O)N1CCN(Cc2cc(C)ccc2C)CC1	.	.	.	.
Cc1cc(C)nc(N/N=C/c2cc(Br)cc(Br)c2O)n1	.	.	.	.
COc1cc(Nc2nccc(Nc3ccc(N4CCOCC4)cc3)n2)cc(OC)c1OC	44	.	.	.
Cc1c(C(=O)O)ccc2c1N[C@@H](c1cccc(Cl)c1)[C@H]1CC=C[C@@H]21	.	.	76.5	.
CCOc1ccc(CSc2n[nH]c(C)n2)cc1	88	.	.	.
O=c1cc(-c2ccccc2)oc2c(O)c(O)ccc12	43	.	.	.
COc1ccc(C(=O)Nc2cc(Nc3ccccc3C(N)=O)ccn2)cc1	37	.	.	.
SMILES	TEAD-YAP inh	GPR151 ag	MITF inh	FBW7 activator
CC1CCC(NC(=O)c2ncn[nH]2)CC1 (centres undefined)	.	.	.	.
O=C(CCc1ccccc1)NNS(=O)(=O)c1ccccc1[N+](=O)[O-]	.	.	.	.
O=C(NCc1cccc(Oc2ccc(F)cc2)c1)c1ccccn1	53.6	.	.	.
Nc1nccc(-c2ccc3nc(C4COc5ccc(C(=O)NCCc6ccccn6)cc5C4)[nH]c3c2)n1 (centres undefined)	.	.	.	9.0
N#C/C(=C1/Nc2ccccc2S1)c1ccnc(OCc2ccc(CN3CCOCC3)cc2)n1	86.2	.	.	.
O=C(CC(=O)c1ccc(Cl)cc1)C(=O)Nc1ccccc1	.	.	.	.
C=CCN1CCN(C(c2ccccc2)c2nnnn2C2CCCC2)CC1 (centres undefined)	.	.	.	1.9
C#CC(O)(c1ccc(OC)cc1OC)c1ccc(OC)cc1OC	33.4	.	.	.
C1=NC2(CCCC2)Cc2c1ccc1ccccc21	32	.	.	.

Screens deposited in PubChem BioAssay by The Scripps Research Institute Molecular Screening Center.
